An excerpt weighted towards active compounds, which were near 11% of everything screened.
NS1 function inh: inhibitors of influenza NS1 protein function | AID 2326 | 270,000 tested, 0.4% active | Potency, µM (series often up to 46.1 µM), for the others: at the highest dose activity, positive = more growth; calls by dose curve; note: actives are rising curves; nearly all actives have a fitted effect of over 50% in size
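OD600 was taken as the measure of yeast growth restored by compound in an NS1-expressing S. cerevisiae strain. Cells had been washed out of glucose medium and diluted 1:100 into galactose -URA medium, pH 6.0.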
HCV inhibitor: HCV inhibition. Huh7.5.1 HCVcc-Cre infection, luciferase reporter, 44 h. Potency, µM (highest dose often 41.8 µM), without a hit: at the top dose activity change, negative = inhibition, usual class: inhibitors. 340,000 tested, 3.4% active; note: % is set by controls: 0 for no effect and ±100 for the full control effect
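A cell-based infection assay in which seeded cells (1,000 per well) receive test compound after 4 h, are inoculated with HCVcc-Cre at approximately 0.5 moi, and are incubated 44 h before luminescence detection.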
Pf growth 96h: inhibits malaria parasite growth, 96 h. 320,000 tested, 6.9% active. AID 504834. Potency, µM (series often up to 28.7 µM), without a hit: top-dose activity change, negative = inhibition, hits mostly inhibitors. P. falciparum luciferase reporter growth, 96 h; note: % is set by controls: 0 for no effect and ±100 for the full control effect
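Cell-based qHTS: luciferase-tagged P. falciparum in erythrocytes (2% hematocrit, 0.05% parasitemia final) incubated with compounds for 96 hours, 37 C, 5% CO2; luciferase detection reagent then added and luminescence measured.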
Vaccinia Venus: inhibitors of vaccinia virus (Venus reporter); Vaccinia virus Venus reporter expression, fluorescence; Potency, µM (titrated, usually from 36.5 µM), for the others: at the highest dose activity change, negative = inhibition, hits mostly inhibitors; 330,000 tested, 0.46% active; AID 720580; calls by dose curve; tested in A549 cells; note: % is set by controls: 0 for no effect and ±100 for the full control effect; nearly all actives have a fitted effect of over 30% in size
VACV mCherry inh: vaccinia inhibition (mCherry reporter). Vaccinia virus mCherry reporter infection, fluorescence. Potency, µM (doses to about 36.5 µM), for the others: at the highest dose activity change, negative = inhibition, hits mostly inhibitors. 310,000 tested, 0.63% active. AID 720579; calls by dose curve; tested in A549 cells; note: % is set by controls: 0 for no effect and ±100 for the full control effect; nearly all actives have a fitted effect of over 35% in size
Pf growth 48h: inhibits P. falciparum growth in the first generation, 48 h | Potency, µM (doses to about 28.7 µM), for the others: at the highest dose activity change, negative = inhibition, usual class: inhibitors | P. falciparum luciferase growth in erythrocytes, 48 h | AID 504832 | 310,000 tested, 5.9% active; note: % is set by controls: 0 for no effect and ±100 for the full control effect
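Firefly luciferase activity from engineered P. falciparum reports growth; inhibitors lower the luminescent signal. Cultures contained 2% hematocrit erythrocytes at 0.1% final parasitemia.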
HCV inh confirm: confirmation of hepatitis C virus inhibitors | shares compounds with HCV inhibitor | HCVcc-Cre infectious virus cell assay, luciferase, inhibition | Potency, µM (titrated, usually from 41.8 µM), inactives show at the highest dose activity, negative = inhibition, usual class: inhibitors | 640 tested, 78% active | AID 720575; note: nearly all actives have a fitted effect of over 80% in size
HCV cytotox: host cell cytotoxicity counter-screen for HCV inhibitors; Potency, µM (titrated, usually from 41.8 µM), inactives show top-dose activity change, negative = cytotoxicity, most hits filed as inhibitors; 640 tested, 22% active; AID 720576; HCV host cell line cytotoxicity counterscreen; shares compounds with HCV inhibitor;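 note: 44 h compound exposure; % is set by controls: 0 for no effect and ±100 for the full control effect; nearly all actives have a fitted effect of over 55% in size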
* marks the source's active call; other numbers are inactive results; [ ] = remark or other dose. Unless noted, calls come from the whole dose curve; as a rule, active = well fitted curve in the direction sought with a large enough effect; inconclusive = small, poorly fitted or top-dose-only effect, or another doubt; inactive = no such curve, though single readings can be large; an effect the other way counts as inactive or inconclusive. Potency is the fitted concentration of half-maximal effect.

For CC(=O)Nc1ccc(CN2CCN(c3cccc(C(F)(F)F)c3)CC2)cc1 the results were NS1 function inh -73%, HCV inhibitor 22% and Pf growth 96h 48%.
CNC(=S)NNc1ccccc1[N+](=O)[O-] was read as HCV inhibitor -25%, Pf growth 96h 19%, Vaccinia Venus -9%, VACV mCherry inh -14% and Pf growth 48h -19%.
Screening CCOC(=O)N1CCC(NC(=O)CCc2c(C)nc3c(c(C)nn3C(C)(C)C)c2C)CC1 returned NS1 function inh -15%, HCV inhibitor 5.6µM*, Pf growth 96h 57%, Pf growth 48h 12µM*, HCV inh confirm 13µM* and HCV cytotox inconclusive.
CCN(CC)CCN1C(=O)C(=O)/C(=C(/O)c2ccc(S(=O)(=O)N3CCOCC3)cc2)C1c1ccc(C(C)(C)C)cc1 (stereo unspecified) was read as NS1 function inh 5%, HCV inhibitor 3%, Pf growth 96h 12%, Vaccinia Venus -7%, VACV mCherry inh inactive and Pf growth 48h -15%.
Screening Cc1cc(C)cc(NC(=O)c2ccc(NC3=NC4CS(=O)(=O)CC4S3)cc2)c1 (stereo unspecified) returned NS1 function inh 13%, HCV inhibitor 13%, Pf growth 96h -12%, Vaccinia Venus -15%, VACV mCherry inh inactive and Pf growth 48h -2%.
CCOC(=O)N1CCN(c2ncnc3scc(-c4ccc(Cl)cc4)c23)CC1 was read as NS1 function inh -13%, HCV inhibitor inconclusive, Pf growth 96h inconclusive and Pf growth 48h 0%.
`COc1ccc(Br)cc1/C=C/C(=O)Nc1ccc(C)cc1` gave NS1 function inh 12%, HCV inhibitor inconclusive, Pf growth 96h -6%, Vaccinia Venus -29%, VACV mCherry inh inconclusive, Pf growth 48h 0%, HCV inh confirm 7µM* and HCV cytotox 8%.
`Clc1ccc2nc(-c3ccc(Br)s3)cn2c1` gave NS1 function inh -23%, HCV inhibitor inconclusive, Pf growth 96h -19%, Pf growth 48h inconclusive, HCV inh confirm 6.3µM* and HCV cytotox inconclusive.
For COc1cc(Cl)c(C)cc1NC(=O)CSc1cc(Cl)ccc1Cl the results were NS1 function inh 14%, HCV inhibitor inconclusive, Pf growth 96h inconclusive, Vaccinia Venus -9%, VACV mCherry inh -12%, Pf growth 48h -7%, HCV inh confirm 11µM* and HCV cytotox -28%.
For CCN(CC)C(=O)CSc1nc2cc3c(cc2c(=O)n1Cc1ccc(OC)cc1)OCO3 the results were HCV inhibitor inconclusive, Pf growth 96h 27%, Vaccinia Venus 2%, VACV mCherry inh -6%, Pf growth 48h inconclusive, HCV inh confirm 5.6µM* and HCV cytotox 12%.
Screening CCCC(=O)NNc1c2ccccc2nc2ccccc12 returned NS1 function inh -10%, HCV inhibitor 1.4µM*, Pf growth 96h 9.3µM*, Vaccinia Venus 1%, VACV mCherry inh -8%, Pf growth 48h -26%, HCV inh confirm 0.56µM* and HCV cytotox 0.5µM*.
For Cc1cccc(OCCn2ccnc2)c1 the results were NS1 function inh -7%, HCV inhibitor 11%, Pf growth 96h 0% and Pf growth 48h -14%.
`CCOC(=O)Cc1csc(NC(=O)c2ccc(NC(C)=O)cc2)n1` gave NS1 function inh 5%, HCV inhibitor -6%, Pf growth 96h -17%, Vaccinia Venus -3% and Pf growth 48h -6%.
Screening Cc1cc2oc(C(=O)NCCc3ccc(S(N)(=O)=O)cc3)c(C)c2cc1C returned HCV inhibitor inconclusive, Pf growth 96h 0%, Vaccinia Venus -16%, VACV mCherry inh inactive, Pf growth 48h -21%, HCV inh confirm inconclusive and HCV cytotox 23%.
For Cc1ccccc1C(=O)c1cccn1CC(=O)NC(C)CCc1ccccc1 (stereo unspecified) the results were NS1 function inh -8%, HCV inhibitor -17%, Pf growth 96h -14%, Vaccinia Venus -8%[7.34 µM], VACV mCherry inh -8%[7.34 µM] and Pf growth 48h 10%.
`O=C(COc1ccccc1)NNc1c2ccccc2nc2ccccc12` gave NS1 function inh -6%, HCV inhibitor 1µM*, Pf growth 96h -12%, Vaccinia Venus inconclusive, Pf growth 48h 5.2µM*, HCV inh confirm 1.6µM* and HCV cytotox -94%.
`COc1ccc(C(=O)C2CCCN(C(=O)CCc3ccccn3)C2)c(C)c1` (stereo unspecified) gave NS1 function inh -3%, HCV inhibitor inconclusive, Pf growth 96h -31% and Pf growth 48h -1%.
COc1cc(NC(=O)c2ccccc2OCc2ccccc2)cc(OC)c1OC was read as NS1 function inh -76%, HCV inhibitor inconclusive, Pf growth 96h -19%, Pf growth 48h 9.3µM*, HCV inh confirm 14µM* and HCV cytotox 12%.
Screening CC1(C)NC(=O)N(CC(=O)Nc2nc(-c3ccc(F)cc3)cs2)C1=O returned NS1 function inh 8%, HCV inhibitor 3.5µM*, Vaccinia Venus -13%, VACV mCherry inh -12%, Pf growth 48h 20%, HCV inh confirm inconclusive and HCV cytotox -5%.
Screening COc1cc2c(=O)n(CCC(=O)NCC3CCCO3)c(=O)n(CC(=O)c3ccc(Cl)cc3)c2cc1OC (stereo unspecified) returned HCV inhibitor 2µM*, Pf growth 96h 36%, Pf growth 48h -2%, HCV inh confirm 7.9µM* and HCV cytotox 26%.
`C=C(C)Cc1c(C)c(C#N)c2nc3ccccc3n2c1N1CCCCC1` gave NS1 function inh -2%, HCV inhibitor inconclusive, Pf growth 96h inconclusive, HCV inh confirm 14µM* and HCV cytotox 43%.
COc1ccc2oc(=O)c(-c3nnc(NCc4ccco4)s3)cc2c1 was read as NS1 function inh -3%, HCV inhibitor 4.5µM*, Pf growth 96h 0%, Vaccinia Venus -20%, VACV mCherry inh inconclusive, Pf growth 48h 55%, HCV inh confirm -20% and HCV cytotox inconclusive.
`O=C(/C=C/c1cn(-c2ccccc2)nc1-c1ccccc1)Nc1ccc(C(=O)O)cc1` gave HCV inhibitor 12%, Pf growth 96h 0%, Vaccinia Venus -18%, VACV mCherry inh inactive and Pf growth 48h 50%.
For COc1ccc(C(=O)NCCNc2nc3c(C)cccc3cc2C#N)cc1OC the results were NS1 function inh 8%, HCV inhibitor inconclusive, Pf growth 96h inconclusive, Pf growth 48h -10%, HCV inh confirm 18µM* and HCV cytotox 26%.

Screens from PubChem.
